Laboratory results as given in PubChem BioAssay (NCATS).
Results filed as inconclusive are left out. Calls of active or inactive are those of the source. Calls come from the whole dose curve; as a rule, active = well fitted curve in the direction sought with a large enough effect; inconclusive = small, poorly fitted or top-dose-only effect, or another doubt; inactive = no such curve, though single readings can be large; an effect the other way counts as inactive or inconclusive.

Legend:
[1] = test system: Zika virus NS2B-NS3 protease; assay: Primary screen GU AMC qHTS for Zika virus inhibitors (AID 1347154); note: nearly all actives have a fitted effect of over 70% in size
Procedure, shortened: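 Unlinked Zika NS2B hydrophilic domain/NS3 protease domain noncovalent complex (25 nM final) in 10 mM Tris-HCl pH 8.0, 0.01% Tween 20, with AMC peptide substrate. Fluorescence (ex 340, em 450 nm) change over 15 min, room temperature; percent inhibition fitted to 4-parameter Hill equation.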

[2] = Counterscreen qHTS for small molecule stabilizers of the endoplasmic reticulum resident proteome: GLuc-NoTag assay (AID 1508627);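 note: SH-SY5Y cells given compound then 100 nM thapsigargin to empty ER calcium; series mostly up to about 76 µM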
Procedure, shortened: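 SH-SY5Y cells stably expressing constitutively secreted GLuc (no SERCaMP tag) were pre-incubated 5 h, treated with compound for 19 h, then 100 nM thapsigargin for 4 h at 37C; medium GLuc read by coelenterazine luminescence.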

[3] = molecular target: Calcium and integrin-binding protein 1 (Homo sapiens) (UniProt Q99828); assay: Primary qHTS for Identification of Calcium Integrin Binding Protein 1 (CIB1) Competitor (AID 1508620)
Procedure, shortened: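 Fluorescence polarization competition: CIB1-GST (1 uM final) preincubated with compound 15 min at room temperature, then FITC-labeled alphaIIb peptide (100 nM final) added for another 15 min. Polarization read at Ex 480/Em 540.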

[4] = NCATS anti-infectives library activity on HEK293 viability as a counter-qHTS vs the C. elegans viability qHTS (AID 1745854)
Procedure, shortened: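 HEK293 cells, 1500 per well, exposed 24 hr at 37C in 5% CO2 to compounds in a 1:5 titration, up to 41.7 uM final. Viability read as CellTiter-Glo luminescence after 10 min at room temperature.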

[5] = molecular target: Glutathione peroxidase 1 (Homo sapiens) (UniProt P07203); assay: Primary qHTS Assay for Inhibitors of Recombinant Selenoprotein Glutathione Peroxidase 1 (GPX1) (AID 1845191); note: nearly all actives have a fitted effect of over 65% in size
Procedure, shortened: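 Recombinant GPX1 (10 nM final) was preincubated with compound for 30 min at room temperature, then reacted with 1 mM GSH, 0.5 mM CHP, 0.5 mM NADPH and 100 nM glutathione reductase; NADPH fluorescence (340/450 nm) was read at 0 and 15 min.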

Measured: Potency

Calcium and integrin-binding protein 1 (Homo sapiens), sequence (Q99828 whole entry, looked up): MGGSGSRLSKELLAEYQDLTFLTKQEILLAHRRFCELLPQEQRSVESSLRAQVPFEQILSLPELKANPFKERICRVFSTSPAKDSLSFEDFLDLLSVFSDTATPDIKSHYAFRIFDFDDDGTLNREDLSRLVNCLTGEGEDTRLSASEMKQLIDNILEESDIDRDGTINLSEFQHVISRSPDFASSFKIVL
Glutathione peroxidase 1 (Homo sapiens), sequence (P07203 whole entry, looked up): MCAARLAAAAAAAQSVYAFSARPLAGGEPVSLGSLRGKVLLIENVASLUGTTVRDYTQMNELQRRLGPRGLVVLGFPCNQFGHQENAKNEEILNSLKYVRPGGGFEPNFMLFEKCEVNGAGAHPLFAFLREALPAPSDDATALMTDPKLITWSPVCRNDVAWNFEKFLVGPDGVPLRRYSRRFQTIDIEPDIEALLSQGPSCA

CC(C)N1CCN(c2ccc(C(=O)c3c(-c4ccc(O)cc4)sc4cc(O)ccc34)cc2)CC1
inactive: [1] | [2]

CN(C)/C(N)=N/C(=N)N
not listed: [2]
inactive: all other assays above
